Plk1 PBD FP: inhibitors of human Plk1 polo box domain binding. 0.13% of 97,000 active. P53350. Plk1 PBD phosphopeptide binding, fluorescence polarization. inhibition, %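 (tested at about 20 µM)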; in the data active = inhibition above about 34%, passing the limit was not always enough
hDAT+cocaine: human DAT dopamine uptake with cocaine, either direction | LLC-PK1 hDAT cells, [14C]-dopamine uptake with cocaine IC80; actives deviate in either direction | 1.3% of 110,000 active | B-score at 10 µM | Q01959;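 active = Z score or B-score, a plate-position-corrected score, falls beyond the plate's 99.7% confidence bounds, in either direction; inactive = both scores lie inside the 99.7% bounds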;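 also: scored against the spread of the other compound wells on the same plate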
sdo1 growth: compounds rescuing growth of sdo1-depleted yeast, bone marrow failure model | S. cerevisiae sdo1-depleted JHY4D growth rescue, OD600 30 h; active compounds read high; pdr5 snq2 efflux-pump mutant strain | z-score at 10 µM | 0.21% of 140,000 active | AID 817;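 active = z-score above 3 at both the 24 hr and the 30 hr optical density reads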;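 also: z-score against mean and SD of all compound wells on the same plate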
PLK1 inh: PLK1 (human) kinase inhibition | P53350 | recombinant PLK1 kinase, TR-FRET peptide phosphorylation | inhibition, % at 10 µM | 0.53% of 97,000 active;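 active = inhibition of 50% or more in the single-concentration screen; inactive = inhibition below 50%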;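 also: 0% = DMSO max control and 100% = H-89 dihydrochloride min control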
Cav32 inh: inhibitors of human Cav3.2 T-type calcium channel; Cav3.2-expressing cells, Fluo-4 calcium fluorescence FDSS; active compounds read low; B-score at 10 µM; O95180; 4% of 100,000 active; AID 449739;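 active = single-dose well whose peak fluorescence ratio is a statistical outlier from its plate by either plate-standardised score or position-corrected B-score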
Target sequence (O95180 whole entry, looked up): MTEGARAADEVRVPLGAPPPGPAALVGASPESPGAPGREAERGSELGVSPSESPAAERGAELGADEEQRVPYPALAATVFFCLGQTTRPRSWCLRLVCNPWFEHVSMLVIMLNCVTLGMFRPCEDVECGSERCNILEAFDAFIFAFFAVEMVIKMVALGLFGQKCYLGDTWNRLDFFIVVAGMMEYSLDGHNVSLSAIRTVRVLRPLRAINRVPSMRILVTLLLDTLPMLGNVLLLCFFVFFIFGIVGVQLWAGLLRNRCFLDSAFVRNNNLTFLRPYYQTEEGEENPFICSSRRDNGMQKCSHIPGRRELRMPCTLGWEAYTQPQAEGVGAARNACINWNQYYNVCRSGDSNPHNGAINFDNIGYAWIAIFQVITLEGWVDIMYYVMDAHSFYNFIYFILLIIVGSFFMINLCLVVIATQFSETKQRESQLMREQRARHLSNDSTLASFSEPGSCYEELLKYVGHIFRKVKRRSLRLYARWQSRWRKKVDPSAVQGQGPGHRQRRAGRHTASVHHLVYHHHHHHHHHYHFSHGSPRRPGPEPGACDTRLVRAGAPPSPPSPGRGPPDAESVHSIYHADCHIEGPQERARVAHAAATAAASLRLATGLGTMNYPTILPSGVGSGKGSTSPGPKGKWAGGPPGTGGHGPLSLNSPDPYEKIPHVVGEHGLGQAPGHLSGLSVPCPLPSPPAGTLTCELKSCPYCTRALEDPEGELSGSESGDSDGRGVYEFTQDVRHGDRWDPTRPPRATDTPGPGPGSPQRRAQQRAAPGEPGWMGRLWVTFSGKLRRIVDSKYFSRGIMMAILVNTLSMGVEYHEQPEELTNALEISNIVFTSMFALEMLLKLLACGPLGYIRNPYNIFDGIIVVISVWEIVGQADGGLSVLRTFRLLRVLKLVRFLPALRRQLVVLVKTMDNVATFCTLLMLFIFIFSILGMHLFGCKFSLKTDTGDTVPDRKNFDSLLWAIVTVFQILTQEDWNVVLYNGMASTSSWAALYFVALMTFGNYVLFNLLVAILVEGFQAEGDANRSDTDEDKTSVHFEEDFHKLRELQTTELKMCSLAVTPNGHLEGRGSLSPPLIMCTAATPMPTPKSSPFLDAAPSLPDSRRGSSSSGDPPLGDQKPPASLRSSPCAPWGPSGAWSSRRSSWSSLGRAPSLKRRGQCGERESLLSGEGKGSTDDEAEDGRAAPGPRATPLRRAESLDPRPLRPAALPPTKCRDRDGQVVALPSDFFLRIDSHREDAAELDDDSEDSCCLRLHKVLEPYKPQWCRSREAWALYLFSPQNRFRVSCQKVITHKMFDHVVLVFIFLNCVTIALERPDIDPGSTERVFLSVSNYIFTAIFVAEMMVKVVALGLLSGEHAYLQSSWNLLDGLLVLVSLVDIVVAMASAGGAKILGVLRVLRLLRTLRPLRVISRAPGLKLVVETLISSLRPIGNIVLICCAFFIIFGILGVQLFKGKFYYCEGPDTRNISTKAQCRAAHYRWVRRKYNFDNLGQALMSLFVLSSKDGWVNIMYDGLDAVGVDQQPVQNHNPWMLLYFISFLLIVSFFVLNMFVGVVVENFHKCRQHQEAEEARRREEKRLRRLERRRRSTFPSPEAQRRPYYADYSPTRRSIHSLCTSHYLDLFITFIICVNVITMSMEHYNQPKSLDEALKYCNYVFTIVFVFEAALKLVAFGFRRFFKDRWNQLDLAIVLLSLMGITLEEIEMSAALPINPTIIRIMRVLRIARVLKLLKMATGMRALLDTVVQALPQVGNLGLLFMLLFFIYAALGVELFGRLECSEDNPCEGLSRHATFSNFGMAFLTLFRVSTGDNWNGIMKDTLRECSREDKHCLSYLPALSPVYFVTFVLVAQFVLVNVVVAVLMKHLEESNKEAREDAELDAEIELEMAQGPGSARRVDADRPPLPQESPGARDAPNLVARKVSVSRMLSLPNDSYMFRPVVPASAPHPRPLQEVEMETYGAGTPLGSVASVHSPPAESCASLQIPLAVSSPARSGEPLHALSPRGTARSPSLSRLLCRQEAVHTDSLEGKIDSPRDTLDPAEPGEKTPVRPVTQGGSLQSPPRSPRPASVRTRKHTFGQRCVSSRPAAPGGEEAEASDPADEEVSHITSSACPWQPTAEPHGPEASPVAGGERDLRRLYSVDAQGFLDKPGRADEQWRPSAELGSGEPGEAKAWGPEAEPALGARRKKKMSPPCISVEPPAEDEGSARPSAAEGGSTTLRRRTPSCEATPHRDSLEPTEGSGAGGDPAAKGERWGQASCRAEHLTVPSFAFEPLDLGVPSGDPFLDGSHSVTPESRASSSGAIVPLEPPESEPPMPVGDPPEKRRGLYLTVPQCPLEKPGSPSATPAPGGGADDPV
PTK2B oligo ant: Pyk2 (human) oligomerization antagonism; Q293 cells, Pyk2 FERM NanoBiT luminescence; active compounds read low; z-score (the deposit names both 25 µM and 10 µM); 0.83% of 99,000 active;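 active = Z-score of -3 or lower, scaled per plate to the spread of control and sample wells; inactive = z-score above -3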;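 also: negative z-score means lost luminescence so less FERM oligomerization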
Active calls of the source: *; nt = no result given. In the library only some 4.7% were active in any assay of this set; here they are far more common.

SMILES	Plk1 PBD FP	hDAT+cocaine	sdo1 growth	PLK1 inh	Cav32 inh	PTK2B oligo ant
CSc1cccc(NC(=O)/C=C/c2ccccc2)c1	10	0.042	-1.3	-6	-6.3*	-0.47
CN(C)S(=O)(=O)c1cccc2nsnc12	-10	-2*	1.2	-9	0.53	0.61
CCOC(=O)c1cnc(SCc2ccc(C(C)(C)C)cc2)nc1N	-10	-0.25	0.46	-2	-7.2*	-0.77
CCc1ccccc1NC(=O)C1C(c2ccccc2)C1(Cl)Cl (stereo not given)	31	-0.31	-1.1	-6	-7.6*	-2.1
COc1cc2c(cc1OC)CN(S(=O)(=O)c1cccs1)CC2	nt	nt	-1.2	nt	nt	nt
CN(C)S(=O)(=O)c1cccc(NC(=O)CN2C(=O)C3C4C=CC(C4)C3C2=O)c1 (stereo not given)	nt	nt	0.52	nt	nt	nt
CC1(C)CC(=NOC(=O)c2ccccc2)CC(C)(C)N1O	nt	nt	-0.05	nt	nt	nt
Cc1ccc(N2C(=S)N=C(Nc3ccccc3C)C23CCOC(C)(C)C3)cc1 (stereo not given)	-19	-1.8	-1.6	-12	-6.1*	-0.39
COc1ccc(CNC(=O)c2ccc(N3CCC4(CC3)CC(c3ccc(Cl)cc3)=NO4)c(N)c2)cc1	nt	0.77	nt	nt	-1.6	nt
CC1(C)Cc2ccccc2C(N)=C1C#N	-4	1.8	-0.46	-5	0.48	1.3
CCCOc1ccccc1Cn1c(=O)oc2ccc(C)cc21	21	-0.14	0.21	-10	-5.6*	-1
COC(=O)C1=C(Nc2ccc(C)cc2)C=C(C)C(C(=O)OC)C1c1cccc(OC)c1 (stereo not given)	4	2	-0.7	-9	-3.9*	-1
O=C(c1ccccc1)c1ccc(C(=O)N2CCN(c3ccc(F)cc3)CC2)o1	-6	2.3	-0.61	-10	-3	0.07
O=C(CN1CCCN(S(=O)(=O)c2ccc(F)cc2)CC1)Nc1ccccc1Br	-1	3.2*	-1.9	-13	-3.2	0.21
O=[N+]([O-])c1cccc(CSc2nnc(Cc3ccccc3)n2-c2ccc(F)cc2)c1	nt	nt	-0.54	nt	nt	nt
COC(=O)C1=C(N)Oc2cc(C)n(CC3CCCO3)c(=O)c2C1c1ccc(Cl)cc1 (stereo not given)	-6	0.44	-0.46	-3	-3.1*	-2.1
Cc1cc(/C=N\NC(=O)CC(=O)NC2CCCCC2)c(C)n1-c1ccc(Cl)c(Cl)c1	-5	-3.7*	-1.6	-9	-2.9	-0.96
CCN(CC)CCN(Cc1cc2cc(C)ccc2[nH]c1=O)C(=O)Nc1ccccc1OC	21	0.39	0.84	-13	0.15	0.49
Cc1c(C(=O)NCC2CCCO2)oc2ccc(S(=O)(=O)N3CCCC3)cc12 (stereo not given)	nt	1	-0.53	nt	0.93	0
CCc1cc(C(=O)NNC(=S)Nc2cccc(C)c2)cs1	9	0.64	0.01	-12	-2.2	0.32
CCOC(=O)C1=C(C)N=C2SCCC(=O)N2C1c1ccc(C(=O)OC)cc1 (stereo not given)	-19	-0.3	-0.33	-3	0.68	0.34
CC1CC(C)(C)N(C(=O)CN2C(=O)c3ccccc3C2=O)c2ccccc21 (stereo not given)	6	0.42	-0.53	-13	4.5*	-0.69
COc1ccc(CN(C(=O)c2ccco2)c2ccccc2)cc1	-5	1.8	-0.54	-8	-2.1	-1.5
Cc1ccc(CNC(=O)Cn2cc(C(F)(F)F)ccc2=O)cc1	nt	nt	-0.18	nt	nt	nt
Clc1cc(Cl)cc(C2=NCCC(c3ccccc3)O2)c1 (stereo not given)	nt	nt	-1.2	nt	nt	nt
SMILES	Plk1 PBD FP	hDAT+cocaine	sdo1 growth	PLK1 inh	Cav32 inh	PTK2B oligo ant
NS(=O)(=O)c1ccc(CCNC(=O)NC2(C(F)(F)F)Oc3ccccc3O2)cc1	17	-6.7*	0.69	5	-0.84	1.2
CCOC(=O)c1[nH]c2ccc(OC)cc2c1NC(=S)N1CCN(c2ccccc2OC)CC1	nt	nt	0.26	nt	nt	nt
O=C(Cn1nc(C(F)(F)F)c2c1CCCC2)Nc1ccc2c(c1)OCO2	-11	-1.6*	0.61	-14	-4.9*	0.25
CC(=O)N1CCc2cc(C(=O)CN3CCCN(Cc4ccc(F)cc4)C3)ccc21	19	0.014	0.17	68*	0.63	nt
CCc1ccc(C(=O)N/N=C/c2cccc3ccccc23)nc1	nt	nt	-0.65	nt	nt	-0.74
CCOC(=O)C1=C(CSc2nc(C)cc(C)c2C#N)OC(N)=C(C#N)C1c1cccs1 (stereo not given)	-19	0.31	0.03	-13	0.18	nt
C=CCc1ccc(OCC(O)COc2ccc(CC=C)cc2OC)c(OC)c1	-16	0.68	-0.91	-4	-8.9*	-1.8
N#Cc1ccc(COC(=O)c2ccc(N3CCCC3)c([N+](=O)[O-])c2)cc1	nt	nt	1	nt	nt	nt
COCCn1c(SCC(=O)Nc2sccc2C(N)=O)nc2cc(Cl)ccc2c1=O	-11	0.025	-0.37	10	nt	-3*
C=CCc1ccc(OCCOCCOc2ccccc2[N+](=O)[O-])c(OC)c1	12	1.2	-0.93	-12	-4.6*	-0.79
CC(O)CNc1nc2c(c(=O)n(C)c(=O)n2C)n1Cc1cccc(C(F)(F)F)c1 (stereo not given)	-6	1.8*	0.64	-12	0.13	0.78
COc1ccc2nc(/N=C/c3c(C)[nH]n(-c4ccc(C)cc4)c3=O)sc2c1	nt	nt	1.8	nt	nt	nt
CCC(=O)Nc1cccc(-c2csc(-c3ccccc3)n2)c1	nt	nt	-1.9	nt	nt	nt
CC(=O)N1CCN(c2ccccc2NC(=O)COc2cc(C)ccc2C(C)C)CC1	-4	-0.39	-0.56	-9	-5.7*	-2.7
CC(C)c1ccc(-c2nc(N3CCCC3)nc3n[nH]c(N)c23)cc1	nt	0.42	-0.07	nt	-0.15	-0.93
COc1ccc2c(c1OC)C(=O)N1c3cccc(Cl)c3C(=O)OC21 (stereo not given)	-20	0.27	-0.16	-9	-4.3*	2.2
CCOc1ccc2nc(NC(=O)c3ccc(OC)c(S(=O)(=O)N4CCOCC4)c3)sc2c1	-3	0.57	-0.26	-8	-0.46	-3.7*
COc1cccc(CNc2ncc(Br)cc2Br)c1O	1	-1	-1.6	-16	-0.071	-0.66
CN(C(=S)Nc1ccc(F)cc1)C1(c2ccccc2Cl)CCCCC1=O (stereo not given)	5	-0.95	-1.1	-5	-1.9	-0.11
CCOC(=O)c1nn(-c2ccccc2)c(C#N)c1NC(=O)c1nn(CC)cc1Br	-16	0.056	-1	-12	-1.1	-3.5*
Cc1noc(C)c1CSc1nc2sc3c(c2c(=O)n1C)CCCC3	10	0.85	-1.6	-10	-1.1	-1.2
CSc1ccc(S(=O)(=O)Nc2ccc(F)cc2)cc1	-2	-0.45	-0.19	-14	-5.1*	-0.3
CCOC(=O)c1ccc(NC(=O)CCc2nc(-c3ccc(C)cc3)no2)cc1	-3	0.36	-1.1	64*	-3	-0.78
CC(C)C(=O)NC(Nc1cccc2cccnc12)C(Cl)(Cl)Cl (stereo not given)	27	-1.7	-1	-14	-5.1*	-0.84
CCOc1ccc(N2C(=O)CS/C2=N/NC(=O)COc2ccc3ccccc3c2)cc1	-18	2.4*	-0.02	-4	-3.5*	-0.44
Cc1cccc(-c2nc(CS(=O)CC(=O)N3CCc4ccccc4C3)c(C)o2)c1 (stereo not given)	0	1.3	0.26	-23	-2.5	nt
CC(C)c1cc(N2CCC(=O)NC2=O)cc(C(=O)O)c1O	nt	nt	1.6	nt	nt	nt
CCOc1ccc(N=C(NN)c2ccc3ccccc3n2)cc1	nt	nt	-0.09	nt	nt	nt

Bioassay records from PubChem.
